NPR1 antag = Natriuretic polypeptide receptor (hNpr1) antagonism - Primary qHTS. Atrial natriuretic peptide receptor 1 (Homo sapiens), P16066. HEK293 hNpr1 GloSensor cGMP, ANP-stimulated luminescence. Potency, µM (titrated, usually from 46.3 µM), without a hit: at the highest dose activity change, negative = inhibition, hits mostly inhibitors. 76,000 compounds, 1.6% hits. AID 1347048, 2019; calls by dose curve; further: nearly all actives have a fitted effect of over 60% in size
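Compound pre-incubated 30 min at room temperature on GloSensor-loaded HEK293 cells stably carrying hNpr1 and the pGS-40F cGMP biosensor. Stimulation uses hNppA at 0.1 nM final; luminescence is taken at baseline and 20 min post-agonist.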
GPT2 inh = Primary qHTS assay for inhibitors of Glutamate pyruvate transaminase 2 (GPT2) | Alanine aminotransferase 2 (Homo sapiens), Q8TD30 | Recombinant GPT2, coupled pyruvate oxidase/HRP Amplex Red fluorescence | Potency, µM (doses to about 57.7 µM), without a hit: at the highest dose activity change, negative = inhibition, actives largely listed as inhibitors | 100,000 compounds, 0.25% hits; further: nearly all actives have a fitted effect of over 60% in size
Target sequence (Q8TD30 whole entry, looked up): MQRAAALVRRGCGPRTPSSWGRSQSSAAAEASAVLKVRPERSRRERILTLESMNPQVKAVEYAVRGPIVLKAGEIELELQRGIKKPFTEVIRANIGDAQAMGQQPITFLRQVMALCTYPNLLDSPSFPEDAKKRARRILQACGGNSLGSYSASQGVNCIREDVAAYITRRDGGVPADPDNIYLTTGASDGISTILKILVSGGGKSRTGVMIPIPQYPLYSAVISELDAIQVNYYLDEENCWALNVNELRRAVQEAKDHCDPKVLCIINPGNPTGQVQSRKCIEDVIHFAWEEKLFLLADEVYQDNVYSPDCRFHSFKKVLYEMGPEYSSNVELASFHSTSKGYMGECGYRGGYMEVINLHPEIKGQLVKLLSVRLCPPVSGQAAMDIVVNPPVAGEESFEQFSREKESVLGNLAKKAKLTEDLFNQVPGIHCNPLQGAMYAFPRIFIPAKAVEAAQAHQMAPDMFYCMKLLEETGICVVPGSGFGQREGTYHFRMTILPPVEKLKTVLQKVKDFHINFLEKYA
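Inhibition is scored from Amplex Red fluorescence generated when pyruvate oxidase and HRP act on pyruvate released by GPT2. Reactions contain 10ng/uL enzyme, 250uM a-KG and 2mM L-alanine and run 30 min at room temperature.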
NIH3T3 tox = Cytotoxic Profiling in NIH 3T3 Cell Line of Diverse Libraries Using Quantitative High-Throughput Screening; NIH 3T3 viability, CellTiter-Glo ATP luminescence, 48-72 h; Potency, µM (series often up to 96.7 µM), without a hit: top-dose activity change, negative = cytotoxicity, hits mostly inhibitors; 94,000 compounds, 4.3% hits; AID 1345082, 2018; further: nearly all actives have a fitted effect of over 55% in size
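First NIH 3T3 cells are plated at 400 cells/well; next compound is pinned in; then plates incubate 48 or 72 hr at 37 °C; finally CellTiter-Glo is added and luminescence read after 10 min.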
HEK293 tox = Cytotoxic Profiling in HEK 293 Cell Line of Diverse Libraries Using Quantitative High-Throughput Screening | HEK 293 viability, ATP luminescence (CellTiter-Glo), 48-72 h | Potency, µM (highest dose often 115 µM), for inactives: at the top dose activity change, negative = cytotoxicity, usual class: inhibitors | 94,000 compounds, 6.6% hits; further: nearly all actives have a fitted effect of over 60% in size
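HEK 293 cells at 250 cells/well were exposed to compounds by pintool transfer for 48 or 72 hr at 37 degree Celsius, 5% CO2. Viability was read as ATP-coupled luminescence with CellTiter-Glo after 10 min at room temperature.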
Luciferase inh = Firefly luciferase inhibition profiling of diverse chemical library using quantitative high-throughput screening. purified P. pyralis luciferase, luminescence, biochemical. Potency, µM (titrated, usually from 115 µM), most hits filed as inhibitors. 76,000 compounds, 2.5% hits. AID 1347043, 2019; further: nearly all actives have a fitted effect of over 65% in size
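FLuc 10nM, D-luciferin 10uM, ATP 10uM, Mg acetate 10mM, Tris acetate pH 7.5, Tween/BSA; cpd qHTS; enzyme added last; CCD luminescence.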
* hit, by the source's call; i = inactive; ? = inconclusive; nt = not tested or not shown; [ ] = another dose, or the depositor's remark. This is a sample that favours compounds with a hit; in the whole collection about 10% have one here. Unless noted, the call rests on the fitted dose curve; in most records, active means well fitted curve in the direction sought with a large enough effect; inconclusive means small, poorly fitted or top-dose-only effect, or another doubt; inactive means no such curve, though single readings can be large; an effect the other way counts as inactive or inconclusive. On the % scale 0 is the no-effect control and ±100 the full control effect; potency means the concentration at half of the fitted maximal effect.

SMILES	NPR1 antag	GPT2 inh	NIH3T3 tox	HEK293 tox	Luciferase inh
CCn1cc(-c2ccc(Cl)cc2)cc1C(=O)NCC1CCCO1 (centres undefined)	-3%	3%	-15%	?	?
COc1ccc2nc(C[C@@H]3C[C@@H](C(C)C)[C@H](CNC(=O)CC4(CC(=O)O)CCCC4)C=C3C)[nH]c2c1	-1%	-6%	-26%	-26%	i
CN(Cc1cccc(C(F)(F)F)c1)C(=O)c1cccc(Cl)c1	-5%[70.6 µM]	i	?	100µM*	i
C#CCNC(=O)c1nc(-c2ccccc2)c2ccccn12	1%[70.6 µM]	i	?	?	i
O=C(NCC1CC1)c1cn2cc(-c3ccccc3)sc2n1	nt	-15%[88.5 µM]	?	100µM*	nt
CC(=O)c1ccc(NC(=O)O[C@@H]2CO[C@H]3[C@@H]2OC[C@@H]3NC(=O)COc2ccccc2)cc1	-13%[70.6 µM]	-12%[88.5 µM]	?	?	i
COc1ccc(CCNC(=O)c2ccc3nc(-c4ccccn4)oc3c2)cc1	nt	-12%	-16%	?	nt
CC(C)CCN1CCOc2cc(C(=O)Nc3cccnc3)ccc2C1	-4%[70.6 µM]	4%[88.5 µM]	-13%[138 µM]	112µM*	i
CSc1ccc(NC(=O)c2cc3c(s2)CN(C2CC2)C3)cc1	11µM*	i	?	?	?
O=C(CCC1CCCC1)NCC1CCCCC(=O)N1 (centres undefined)	nt	i	i	-4%	nt
c1ccc2sc(N3CCCN(Cc4cc5n(n4)CCNC5)CC3)nc2c1	3%	5%	?	35µM*	?
COc1ccc(-c2cc(C(=O)NC3CCNCC3)c3c(C)nn(-c4ccccc4)c3n2)cc1	nt	i	7.1µM*	25µM*	nt
Cc1n[nH]c(C)c1CNC(=O)CCC[C@H]1NC[C@@H]2C[C@H]1CN(Cc1ccccc1)C2	-5%	?	-5%	-6%	i
NCc1ccccc1-c1ccc(OC(F)(F)F)cc1	nt	i	?	56µM*	nt
COCCCNC(=O)c1nc2cccnc2n(C2CC2)c1=O	nt	2%[88.5 µM]	3%[138 µM]	0%[172 µM]	nt
Cc1ccc(-c2nc(C(=O)N3CCN(c4cccc(C)c4)CC3)no2)cc1	4%	i	?	?	18µM*
CC(C)CN1C(=O)c2cccn2CC1C(=O)NCCN1CCCCC1 (centres undefined)	3%	i	i	i	i
COc1ccc(-c2cc3c(=O)n(CCNC(=O)c4cccc5[nH]ccc45)ccn3n2)cc1	-22%	i	?	32µM*	6.3µM*
Cc1ccccc1C(=O)N1CCCC1C(=O)N1CCC(N2Cc3ccccc3C2=O)CC1 (centres undefined)	nt	4%	5%	0%	nt
CCc1cccc(NC(=O)N2CCCC(c3noc(COc4ccccc4)n3)C2)c1 (centres undefined)	?	-3%	32µM*	?	i
O=C(c1cccc(O)c1)N1CCCC(CCc2cccc(C(F)(F)F)c2)C1 (centres undefined)	2%	i	?	40µM*	i
O=C(c1cccs1)N1CCCn2cc(-c3ccc4c(c3)OCO4)nc21	3%	-5%	i	?	40µM*
CNC(=O)c1cc(-c2ccccc2O)cc2c1OCCN2Cc1cccnc1	-20%[70.6 µM]	-1%[88.5 µM]	?	-22%[172 µM]	i
COc1cc(OC)cc(C(=O)N2CCC(c3n[nH]c(=O)n3-c3ccc(C)cc3)CC2)c1	13%	i	25µM*	2%	i
O=C(C1CCCN(c2nc(-c3ccccc3)nc3c2CCC3)C1)N1CCNCC1 (centres undefined)	0%	1%	?	?	i
SMILES	NPR1 antag	GPT2 inh	NIH3T3 tox	HEK293 tox	Luciferase inh
N#Cc1cccc(CN2C[C@@H](CO)[C@H](c3ccccn3)C2)c1	0%	?	?	-12%	i
COc1ccc(NC(=O)c2cn3cc(-c4cccc(OC)c4)sc3n2)cc1	nt	i	?	?	nt
Cc1nc(C)c(C(=O)N2CC(Oc3ccccc3-c3nc(C4CC4)no3)C2)s1	-2%	i	?	89µM*	i
O=C(NC1CCN(c2cc(-c3ccc(F)cc3)[nH]n2)C1)c1cccc(F)c1 (centres undefined)	-15%	?	?	40µM*	i
O=C(N[C@H]1[C@H](O)[C@H](O)C[C@@H]1c1ccc(C(F)(F)F)cc1)c1ccc2c(c1)OCCO2	0%[70.6 µM]	-6%[88.5 µM]	100µM*	?	?
Cc1ccc(CN2C[C@@H](CO)[C@H](c3ccccn3)C2)nc1	-2%	i	?	?	i
CCC(=O)N1CCc2c(C(=O)NCc3cc(OC)ccc3OC)cccc21	-3%	-20%	-18%	?	i
CCc1ccc(N2CC(c3noc(-c4sccc4C)n3)CC2=O)cc1 (centres undefined)	0%	0%	?	79µM*	i
CCCNC(=O)[C@@H]1Cc2cn(Cc3ccncc3)c3cccc(c23)[C@H](CC(C)C)N1	?	-8%[88.5 µM]	25µM*	32µM*	i
Cc1nn2c(c1-c1cccnc1N1CCOCC1)N(CCCc1ccccc1)CCC2	?	-11%[88.5 µM]	?	50µM*	i
CCOc1ccc(CC(=O)N2CCC(Cc3nc(C(C)C)no3)CC2)cc1OCC	0%	2%	?	?	i
COc1ccc(C(O)Cn2ccn3nc(-c4ccc(C(C)C)cc4)cc3c2=O)cc1 (centres undefined)	-2%	0%	-4%	2%	i
O=C(Nc1ccc2c(c1)C(=O)N1CCC[C@H]1C(=O)N2)c1cc(-c2ccccc2)n[nH]1	2%	4%	?	-6%	i
C=CCO[C@@H]1C[C@H]2C(=O)Nc3ccc(-c4ccc(F)cc4F)cc3C(=O)N2C1	-6%[70.6 µM]	1%[88.5 µM]	50µM*	?	i
c1ccc(CN2CCC(Oc3nccnc3N3CCc4ccccc43)C2)nc1 (centres undefined)	0%	i	?	40µM*	i

Source: PubChem (National Center for Advancing Translational Sciences (NCATS))
